About 83,000 compounds went through this panel and 20% of them were active in at least one assay; those are over-represented in the sample as a whole.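 Single-concentration screen, 48 h exposure, 96-well plates. Endpoint: percent growth. Below 10 = active.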 Active and inactive are the calls of the source.

The test system of this assay is MDA-MB-468 breast. The assay is described as follows: NCI-60 one-dose screen, 48 h (100 = growth as untreated, 0 = no growth, -100 = all killed). The note with it: 10 µM unless noted.
Take `COc1ccc2[nH]cc(C3(c4c[nH]c5ccc(OC)cc45)C(=O)Nc4ccc(Cl)cc43)c2c1`: the growth is 97.7% (inactive).

`COc1ccc(/C=C2\CCCC3=C2N=C2SC=NN2C3c2ccc(OC)c(OC)c2)cc1OC` (stereo not given): the growth is 14.5% (inactive).

`Nc1nc(NC(=O)Nc2ccc(C(=O)O)cc2)nn1-c1ccc(S(N)(=O)=O)cc1`: the growth was 91.6% (inactive).

As for `CCC(C)(O)CCC(C)(O)CC` (stereo not given), the growth was 106% (inactive).

As to `N#CSCc1ccc(Cl)c(CSC#N)c1`, the growth was 51.5% (inactive).

`COc1ccc2nc(NC(=O)c3cccnc3Nc3cc(OC)c(OC)c(OC)c3)sc2c1`: the growth is 60.3% (inactive).

For `O=S(=O)(Nc1ccc(-n2cnc3cc(-c4ccc(O)cc4)ccc32)cc1)C1CC1`, the growth is 111% (inactive).

For `CC(=O)O[C@H]1CC2CCC3C(CC[C@@]4(C)C3C[C@H]([N+]3(C)CCCCC3)[C@@H]4OC(C)=O)[C@@]2(C)C[C@@H]1N1CCCCC1` (stereo not given in full), the growth is 106% (inactive).

Consider `O=C1C=CC(=O)N1c1ccccc1N1C(=O)C=CC1=O`, for which the growth was 104% (inactive).

`COc1ccc2nc3cc(Cl)ccc3c(N3CCN(c4ccnc(N5CCOCC5)n4)CC3)c2c1`: the growth is -54.8% (active).

Turning to `COc1ccc(CC(=O)Nc2nn3c(-c4cc(C(F)(F)F)cc(C(F)(F)F)c4)nnc3s2)cc1`, the growth was 48.4% (inactive).

In the case of `N#Cc1ccc(C(=O)CSc2nccc(Nc3ccc(C(=O)O)cc3)n2)cc1`, the growth was 101% (inactive).

In the case of `CCOC(=O)c1cnn(CC(O)CC)c1NC(=O)NCc1ccccc1C(F)(F)F` (stereo not given), the growth was 106% (inactive).

`CN1COc2ccc3ccccc3c2C1`: the growth is 111% (inactive).

`Cc1cc(NC(=O)c2cnc(N3CCN(CCOCCOCCOCCOCCC(=O)N[C@H](C(=O)N4C[C@H](O)C[C@H]4C(=O)N[C@@H](C)c4ccc(-c5scnc5C)cc4)C(C)(C)C)CC3)cn2)c2ncccc2c1`: the growth is -57.9% (active).

On to `CN(C)CCCNc1nn2c(=O)c3ccccc3nc2c2ccccc12`, for which the growth is 53.4% (inactive).

On to `CN1CCN(Cc2ccc(NC(=O)c3cncc(C#Cc4c(N)ncc5ccccc45)c3)cc2C(F)(F)F)CC1`, for which the growth was -71.6% (active).

Turning to `O=C1C=CC(=O)N1c1cccc(Cl)c1`, the growth was 86.7% (inactive).

Take `OCCS`: the growth was 100% (inactive).

For `NC(=O)c1cccc(-n2ccc3cc(NC(=O)Nc4ccc(Cl)c(C(F)(F)F)c4)ccc32)n1`, the growth is 47% (inactive).

Turning to `C=C1C(=O)O[C@H]2[C@H]1CC/C(COC(=O)C(=O)c1c[nH]c3ccccc13)=C\CC[C@@]1(C)O[C@@H]21`, the growth is -59.8% (active).

Regarding `Cc1cc(C(C)(C)C)cc(C)c1Br`, the growth was 113% (inactive).

Turning to `COc1ccc(-c2nn(-c3ccccc3)cc2/C=C/C(=O)NNC(=O)Nc2ccc(C)cc2)cc1`, the growth was 102% (inactive).

In the case of `Nc1c(C(=O)Nc2ccccc2Cl)sc2nc3c(cc12)CN(Cc1ccccc1)CC3`, the growth is 102% (inactive).

For `Nc1c2c(c(O)c3c1=C(CO)C=N3)=NCCS2`, the growth was -72% (active).

As to `C[n+]1c2ccccc2c(NC2CCNCC2)c2[nH]c3ccccc3c21`, the growth was -72.5% (active).

Take `ClCCn1cnc2c(SCc3ccccc3)ncnc21`: the growth was 74.8% (inactive).

With `c1cc(CNCCNCc2ccncc2)ccn1`, the growth is 104% (inactive).

Take `COc1cccc(-c2nn(C(C)(C)C)cc2-c2ccnc(NCCCNS(=O)(=O)c3ccc(C)cc3)c2)c1`: the growth is 104% (inactive).

For `COC(=O)[C@@H](Cc1c[nH]c2ccccc12)NC(=O)/C=C/c1ccccc1`, the growth is 19.6% (inactive).

In the case of `O=C(Nc1ccc2ncnc(Nc3cccc(C(F)(F)F)c3)c2c1)c1cccs1`, the growth is -2.49% (active).

Take `c1ccc(-c2nc(N3CCOCC3)c3c4c(sc3n2)CCCCC4)nc1`: the growth was 65.7% (inactive).

As to `Cc1c(O)cc(-c2cnc(Nc3ccccc3)s2)c(O)c1C`, the growth is 57.4% (inactive).

For the compound `Cn1c2nc3ccccc3c-2nc2ccccc21`, the growth is 75.4% (inactive).

For `CCCCCCCCO`, the growth is 98.9% (inactive).

With `N=C(N)c1ccc(-c2ccc(-c3ccccc3)s2)nc1`, the growth was 41.7% (inactive).

With `O=C1[C@@H]2Cc3c([nH]c4ccccc34)[C@H](c3c(Cl)cccc3Cl)N2C(=O)CN1C1CCN(Cc2c(F)cccc2F)CC1`, the growth was 102% (inactive).

On to `C(=C\c1ccccc1)/CN1CCN(C(c2ccccc2)c2ccccc2)CC1`, for which the growth was 89.6% (inactive).

On to `COc1ccc(/C=C/C(C)=N/OCC(=O)O)cc1`, for which the growth is 95.6% (inactive).

Regarding `CCC(c1cccc(O)c1)C(CC)c1cccc(O)c1` (stereo not given), the growth is 24.1% (inactive).

(Values after PubChem BioAssay (NCI).)
